Compound activity as filed in PubChem BioAssay.
This is a sample that favours compounds with a hit; in the whole collection about 21% have one here.
Pf growth 48h: inhibits P. falciparum growth in the first generation, 48 h | P. falciparum luciferase growth in erythrocytes, 48 h | AID 504832 | Potency, µM (top dose mostly 28.7 µM), hits mostly inhibitors | 310,000 tested, 5.9% active
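First compound was added to culture medium, then infected red cells at 0.1% parasitemia and 2% hematocrit (final). After incubation at 37 C under 5% CO2, luciferase detection reagent was dispensed and light output recorded.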
Pf growth 96h: inhibits malaria parasite growth, 96 h | P. falciparum luciferase reporter growth, 96 h | Potency, µM (top dose mostly 28.7 µM), hits mostly inhibitors | 320,000 tested, 6.9% active
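Two-generation exposure (96 h) targets delayed-death phenotype. Reporter parasites carrying integrated firefly luciferase, in red cells at 2% hematocrit and 0.05% parasitemia final, kept at 37 C, 5% CO2; luminescence loss indicates inhibition.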
Cycloheximide cs: counter-screen hit for Shiga toxin inhibitors, cycloheximide; 300,000 tested, 12% active; max response, %; cell reporter, cycloheximide protein synthesis inhibition counterscreen; AID 2314; in the data active means max response mostly above about 13%, no sharp cut-off; inactive means mostly below about 14%; further: read at 38.3 µM for the half of the compounds with a filed dose
Shiga inhibitor: inhibitors of Shiga toxin in Vero cells | Vero cells, Shiga toxin protein synthesis inhibition reporter | 290,000 tested, 9.2% active | inhibition, % at 38.7 µM | AID 2315; in the data active means inhibition mostly above about 28%, no sharp cut-off; inactive means mostly below about 43%
NS1 function inh: blocks influenza NS1 protein function; Potency, µM (series often up to 46.1 µM); AID 2326; 270,000 tested, 0.4% active; calls by dose curve; further: actives are rising curves; nearly all actives have a fitted effect of over 50% in size
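Recovery from NS1-induced slow growth read by OD600 in budding yeast switched to galactose assay medium (pH 6.0, -URA) at 1:100 dilution. Compound 23 nl per well; the matching strain lacking NS1 serves as control.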
A number is an active result; . = inactive; ? = inconclusive; / = no result given; + = active, no number; [ ] = remark or other dose. Unless noted, the call rests on the fitted dose curve; in most records, active means well fitted inhibition curve with a large enough effect; inconclusive means small, poorly fitted or top-dose-only effect, or another doubt; inactive means no such curve, though single readings can be large or run the other way.

SMILES | Pf growth 48h | Pf growth 96h | Cycloheximide cs | Shiga inhibitor | NS1 function inh
CCO[C@@H]1OC(C(=O)NCc2ccccc2)=C[C@H](c2coc3ccccc3c2=O)[C@H]1CCCO | ? | ? | . | . | .
Cc1ccc(C)c(S(=O)(=O)N(C)C2(C)CCS(=O)(=O)C2)c1 (centres undefined) | . | . | / | / | /
O=C(O)c1cc2[nH]c3c(c2cc1Cl)CCCC3 | . | ? | . | / | .
COC1CCN(Cc2cn(Cc3ccccc3)nc2-c2cc3ccccc3o2)CC1 | 10.4µM | 10.4µM | . | . | .
Cc1noc(NC(=O)c2ccc(Cl)cc2)c1Cl | . | . | 44 | 66 | /
CCCn1c(CCC(=O)Nc2ccccc2Cc2ccccc2)nc2cc(S(=O)(=O)N3CCOCC3)ccc21 | / | 2.3µM | . | . | .
NC(=O)c1ccccc1NC(=O)CC12CC3CC(CC(C3)C1)C2 | . | 9.3µM | . | / | .
COCCN(CC(=O)Nc1cccc(C)c1C)C(=O)Cn1cnc2ccccc2c1=O | ? | . | / | / | /
CCc1ccc(CN2CCCC(C(=O)Nc3ccccc3-c3ccc(OC)cc3)C2)o1 (centres undefined) | ? | ? | . | . | .
CCOc1ccccc1N(CC(=O)NC1CCCCC1)S(=O)(=O)c1ccc(C)cc1 | 11.7µM | . | . | . | .
O=C(Nc1cccnc1)c1ccc(N2CCOCC2)c([N+](=O)[O-])c1 | . | ? | . | . | .
Oc1nc(Nc2ccc(F)cc2)sc1/C=C1\C=Nc2ccccc21 | 13µM | ? | . | . | .
Cc1oc2cc(O)ccc2c(=O)c1-c1cnn(-c2ccccc2)c1 | . | . | . | . | .
O=C(Nc1ccnn1C1CCN(C/C=C/c2ccccc2)CC1)c1ccccc1Cl | ? | . | . | . | .
CC(Sc1nnc(-c2cccnc2)n1-c1ccccc1F)C(=O)N1CCCc2ccccc21 (centres undefined) | ? | ? | 17.4 | . | .
Cc1cc(N2CCN(C)CC2)nc2ccc(NC(=S)N3CCN(c4cccc(Cl)c4)CC3)cc12 | ? | . | . | . | .
COc1ccc(N2CC(C(=O)N[C@@H](CC(C)C)C(=O)NC3CCCCC3)CC2=O)cc1 (some centres undefined) | ? | 15µM | . | . | .
CCOC(=O)C1CCN(c2ncnc3c2oc2ccc(Cl)cc23)CC1 | . | . | . | . | .
CCn1nnnc1SCC(=O)c1cccc(OC)c1 | . | . | 19 | . | .
CCCOC(=O)c1c(NC(=O)CCCn2nc([N+](=O)[O-])cc2C)sc(C(=O)OC)c1C | . | ? | . | . | .
NC(=S)N/N=C/c1ccc2ccccc2c1 | . | ? | 27 | . | .
O=c1[nH]c(-[n+]2ccc3ccccc3c2)c(/C=N/N=C(\[O-])c2ccccc2)s1 | . | . | 17 | . | .
CCOC(=O)c1c(C)oc2ccc(O)c(CN3CCCCC3)c12 | 11.7µM | . | . | . | .
CCCOC(=O)/C(=C\C=C\c1ccco1)NC(=O)c1ccccc1 | . | . | 51.2 | 114.7 | /
CC(C)CCOc1ccc(C(=O)NCCC(=O)N2CCOCC2)cc1 | . | ? | 18 | 41 | .
SMILES | Pf growth 48h | Pf growth 96h | Cycloheximide cs | Shiga inhibitor | NS1 function inh
N#C/C(=C\C=C\c1ccccc1)C(=O)Nc1ccccc1 | . | . | 15 | . | .
Cn1cccc1/C=N/NC(=O)c1sc2cc(Cl)ccc2c1Cl | . | 2.3µM | . | . | .
c1ccc(OCCSc2nnnn2C2CCCCC2)cc1 | . | . | 30.3 | 95.1 | .
CC1=NN(C(N)=S)C(=O)C1N=Nc1ccccc1C (centres undefined) | ? | . | . | . | .
CCOC(=O)c1cnn(-c2cc(C(C)(C)C)nc3c(-c4ccccc4)c(C)nn23)c1N | / | . | . | . | .
CCOC(=O)c1nn(-c2ccccc2C)c(=O)cc1OCC(=O)Nc1cccc(OC)c1 | . | . | / | / | /
O=C(NNS(=O)(=O)c1ccc(F)cc1)c1cccc(O)c1 | . | ? | . | . | .
CCN(c1ccccc1)S(=O)(=O)c1ccc(Cl)c(NC(=O)CSc2nnc(C)s2)c1 | . | ? | . | . | .
O=C(O)c1ccc(-c2ccc(/C=C3\NC(=O)N(Cc4ccc(Cl)cc4)C3=O)o2)cc1Cl | 14.7µM | . | . | . | .
COc1ccc2oc(C(=O)NCc3cc(OC)c(OC)cc3OC)c(C)c2c1 | ? | ? | . | . | .
NC(=S)n1[nH]c(-c2ccc([N+](=O)[O-])cc2)c(N=Nc2cccc(Cl)c2)c1=O | ? | . | . | . | /
COc1cc([N+](=O)[O-])ccc1NC(=O)NNC(=O)c1sccc1C | . | . | 26 | 35 | .
CN1CCN(C(=S)Nc2cc([N+](=O)[O-])ccc2Cl)CC1 | . | . | 11.3 | . | .
Cc1ccc(NC(=O)CN(C)C(=O)CSc2nnc(NC(C)C)s2)cc1 | ? | . | / | / | /
CCOC(=O)c1ccc(N=C2S/C(=C\c3cc(C)n(-c4cccnc4)c3C)C(=O)N2C)cc1 | / | ? | . | . | .
Cn1c(=O)c(C(=O)Nc2cnccn2)c(O)c2ccccc21 | . | ? | . | . | .
COc1ccc(CC(=O)c2ccc(OC)c(OC)c2)cc1 | . | . | 23 | . | .
Cc1c(-n2cc(C(=O)O)c(=O)c3cc(F)c(N4CCCC4)c(F)c32)c(=O)n(-c2ccccc2)n1C | . | . | . | . | .
O=C1/C(=C\c2ccccc2)SC(=S)N1CCC(=O)N1CCCCC1CCO (centres undefined) | ? | ? | 35.2 | 38.6 | .
CC1CCCC(C)N1/N=C/c1ccc(C#N)cc1 (centres undefined) | . | . | 26 | . | .
CS(=O)(=O)c1cccc(C(=O)Nc2cccc(-c3nc4ccccc4[nH]3)c2)c1 | . | ? | . | . | .
Cc1ccc(C(C(=O)NCc2ccco2)N(CCc2ccccc2)C(=O)Cn2nnc3ccccc32)o1 (centres undefined) | 13.1µM | / | . | . | .
Cc1nn(-c2nc3ccccc3[nH]2)c(N)c1-c1ccccc1 | . | . | 41.9 | 66.9 | .
COc1ccc(-c2cc3nc(C)cc(-c4ccc(OC)cc4)n3n2)cc1 | ? | ? | . | / | .
CC(=O)NCCC1CCN(C(=O)c2cc(COc3ccc(C)nc3)on2)CC1 | . | . | . | . | .
SMILES | Pf growth 48h | Pf growth 96h | Cycloheximide cs | Shiga inhibitor | NS1 function inh
COCCCn1c(=O)/c(=C\c2ccccc2OC(F)F)s/c1=C(/C#N)C(=O)NC(C)C | . | . | . | . | .
COc1ccc(-c2cc(C(=O)OCC(=O)Nc3cc(C)on3)c3ccccc3n2)cc1OC | . | . | . | . | .
COc1ccc(/C=C2\SC(=N)N(c3nccs3)C2=O)cc1OC | ? | ? | 14.3 | . | .
CCN1CCCC1CNC(=O)CN(C)S(=O)(=O)c1ccc(Cl)cc1 (centres undefined) | . | . | . | . | .
CCO[C@@H]1OC(C(=O)N2CCN(Cc3ccccc3)CC2)=C[C@H](C2CC2)[C@H]1CCCO | ? | ? | . | . | .
COc1cccc(NC(=O)CCC2CCN(C(=O)C3CC=CCC3)CC2)c1 (centres undefined) | . | . | . | . | ?
Cc1c(Cl)ccc(S(=O)(=O)N2CCN=C2c2ccccc2)c1Cl | . | . | . | . | .
CN(CCn1ccnc1)Cc1cn(Cc2ccccc2)nc1-c1ccc2c(c1)OCO2 | ? | ? | . | . | .
CC(=O)C1=C(O)C(=O)N(c2ccc(Br)cn2)C1c1ccc(F)cc1 (centres undefined) | . | . | 38 | 75 | .
COc1ccc(Nc2ncc3c(n2)CC(c2ccc(OC)cc2)CC3=O)cc1 (centres undefined) | ? | 9.3µM | . | . | .
CC1=CC(C)[C@H](/C=N/n2c(=O)[nH]c3c([nH]c4ccc(C)cc43)c2=O)C(C)C1 (some centres undefined) | ? | ? | . | . | /
CCOc1ccc(Oc2cc(N)cc([N+](=O)[O-])c2)cc1 | . | ? | . | 53 | /
COc1cc(OC)c(C(=O)Nc2ccc3ccccc3c2)cc1OC | . | . | 43.2 | 107.4 | .
CC(=O)Nc1ccc2c(c1)C(=O)N(c1ccc(C)cc1)C2=O | / | . | 51 | + | .
